Screening data: PubChem, National Center for Advancing Translational Sciences (NCATS)
Compounds with a hit are over-represented: about 11% of the library has one in this group of screens.
BAZ2B inh: inhibitors of human BAZ2B bromodomain; Q9UIF8; AlphaScreen BAZ2B-H3K14Ac peptide displacement; Potency, µM (doses to about 114 µM), without a hit: top-dose activity change, negative = inhibition, hits mostly inhibitors; 360,000 tested, 4.4% active; AID 504333; also: potency is read from the fitted curve at half-maximal effect; % is scaled to controls: 0 for no effect and ±100 for the full control effect; nearly all actives have a fitted effect of over 60% in size
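Compounds, titrated to a top concentration of 110 uM, were incubated 30 min at room temperature with preformed BAZ2B/acetyl-K14 H3 peptide complex (50 nM each). Proximity signal was measured by AlphaScreen after 20 min with beads.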
L3MBTL1 inh: blocks human L3MBTL1; 230,000 tested, 0.66% active; AlphaScreen L3MBTL1–H3K9me1 peptide binding; Potency, µM (titrated, usually from 57.1 µM), for inactives: at the highest dose activity, negative = inhibition, usual class: inhibitors; Q9Y468; AID 485360; also: potency is read from the fitted curve at half-maximal effect; % is scaled to controls: 0 for no effect and ±100 for the full control effect; nearly all actives have a fitted effect of over 60% in size
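First, the protein-peptide complex forms for 30 min at room temperature (L3MBTL1 50 nM, biotinylated H3K9me1 peptide 75 nM). Next, compounds are pin-transferred and incubated 30 min. Finally, AlphaScreen beads are added and read after 30 min.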
PI5P4K alpha inh: blocks human PI5P4K alpha kinase activity. PI5P4Kalpha enzyme, ADP-Glo luminescence, 60 min; active compounds read low. 330,000 tested, 1.2% active. P48426. max response, %; active = max response of -50% or lower; inconclusive = between -30% and -50%; inactive = -30% or higher; also: value at the top dose of about 77 µM; % is scaled to controls: 0 for no effect and ±100 for the full control effect
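Reactions run in 0.038 M HEPES pH 7.4, 0.28 mM EGTA, 0.1% CHAPS and 5% DMSO, with PI5P4Kalpha, substrate, compound and 5 microM ATP final, one hour at room temperature. Readout is ADP-Glo luminescence.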
HP1b binding inh: inhibitors of HP1-beta chromodomain binding to methylated histone tails; P83916; AlphaScreen HP1-beta / biotin-H3K9me3 peptide binding; Potency, µM (titrated, usually from 114 µM), for inactives: top-dose activity change, negative = inhibition, most hits filed as inhibitors; 390,000 tested, 0.56% active; AID 540317; also: potency is read from the fitted curve at half-maximal effect; nearly all actives have a fitted effect of over 70% in size
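AlphaScreen: HP1-beta (50 nM) preformed 30 min with biotin-H3(1-18)K9me3 peptide (50 nM) in PBS pH 7.4, 0.01% Tween-20. Compound added for 30 min at RT, then streptavidin donor/nickel chelate acceptor beads (10 ug/mL) for 30 min.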
JMJD2A Tudor inh: blocks the human JMJD2A Tudor domain. AlphaScreen JMJD2A-Tudor / H3K4me3 peptide binding. Potency, µM (highest dose often 114 µM), without a hit: at the top dose activity change, negative = inhibition, actives largely listed as inhibitors. 390,000 tested, 4.4% active. AID 504339; also: potency is read from the fitted curve at half-maximal effect; % is scaled to controls: 0 for no effect and ±100 for the full control effect; nearly all actives have a fitted effect of over 50% in size
Target sequence (O75164 whole entry, looked up, the tested form may be a part): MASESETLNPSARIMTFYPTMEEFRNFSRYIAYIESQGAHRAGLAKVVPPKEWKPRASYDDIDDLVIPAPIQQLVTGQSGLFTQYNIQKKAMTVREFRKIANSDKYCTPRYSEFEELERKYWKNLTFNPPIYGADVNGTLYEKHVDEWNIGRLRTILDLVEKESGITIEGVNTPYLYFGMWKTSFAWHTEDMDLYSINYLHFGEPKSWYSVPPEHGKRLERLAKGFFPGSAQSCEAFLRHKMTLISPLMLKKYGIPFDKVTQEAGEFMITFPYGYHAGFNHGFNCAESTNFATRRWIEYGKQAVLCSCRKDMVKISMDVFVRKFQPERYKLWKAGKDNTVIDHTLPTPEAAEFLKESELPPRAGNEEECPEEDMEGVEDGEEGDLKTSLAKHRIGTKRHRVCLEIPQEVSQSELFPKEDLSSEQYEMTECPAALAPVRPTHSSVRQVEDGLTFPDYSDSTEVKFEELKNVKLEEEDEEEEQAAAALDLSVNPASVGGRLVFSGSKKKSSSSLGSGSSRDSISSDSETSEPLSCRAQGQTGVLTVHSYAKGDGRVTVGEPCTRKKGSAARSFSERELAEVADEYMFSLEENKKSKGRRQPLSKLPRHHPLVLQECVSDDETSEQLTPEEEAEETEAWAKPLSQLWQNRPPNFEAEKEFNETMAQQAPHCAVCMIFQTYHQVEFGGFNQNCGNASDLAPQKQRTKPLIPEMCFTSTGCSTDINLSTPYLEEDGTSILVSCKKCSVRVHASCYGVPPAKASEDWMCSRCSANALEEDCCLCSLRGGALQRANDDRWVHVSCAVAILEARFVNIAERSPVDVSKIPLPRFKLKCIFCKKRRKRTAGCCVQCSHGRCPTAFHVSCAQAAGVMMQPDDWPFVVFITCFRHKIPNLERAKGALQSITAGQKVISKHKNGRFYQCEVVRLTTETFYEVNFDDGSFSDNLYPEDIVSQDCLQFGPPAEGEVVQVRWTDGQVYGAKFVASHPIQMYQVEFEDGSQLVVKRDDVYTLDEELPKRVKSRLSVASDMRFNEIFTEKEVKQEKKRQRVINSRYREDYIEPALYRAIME
G9a block: blocks human histone lysine methyltransferase G9a. G9a H3K9 monomethylation, AlphaScreen, 2 h. Potency, µM (highest dose often 102 µM), without a hit: at the top dose activity, negative = inhibition, actives largely listed as inhibitors. 350,000 tested, 8.8% active. AID 504332; also: potency is read from the fitted curve at half-maximal effect; % is scaled to controls: 0 for no effect and ±100 for the full control effect; nearly all actives have a fitted effect of over 75% in size
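Step 1: enzyme (final 20 nM) with compound, 15 min RT. Step 2: substrate peptide 500 nM and SAM 20 uM, 2 h RT. Step 3: anti-H3K9me1 antibody and AlphaScreen beads, 10 min, then plate read.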
* = called active by the depositor; u = inconclusive; x = no result given; [ ] = dose if it differs, or a comment. Unless noted, calls follow the shape of the dose curve; as a rule, active = well fitted inhibition curve with a large enough effect; inconclusive = small, poorly fitted or top-dose-only effect; inactive = no such curve, though single readings can be large or run the other way.

SMILES	BAZ2B inh	L3MBTL1 inh	PI5P4K alpha inh	HP1b binding inh	JMJD2A Tudor inh	G9a block
O=C(NNC(=S)NC(=O)c1ccc(Br)cc1)c1cccc([N+](=O)[O-])c1	7%	x	-28	20%	-25%	35µM*
CCOC(=O)c1c(NC(=O)CSc2nc(-c3ccccc3)cc(C(F)(F)F)n2)sc(C)c1C	6%	x	x	11%	-15%	6.3µM*
Cc1cc(C)cc(OCC(=O)OCC(=O)N(CC(C)C)c2c(N)n(Cc3ccccc3)c(=O)[nH]c2=O)c1	13%	-5%	0	7%	-20%	50µM*
CN(Cc1ccccc1F)c1nc(-c2cccnc2)nc2ccccc12	2%	x	5	75%	-2%	-29%
CCOC(=O)C(NC(=O)CC(C)C)(Nc1sc(C)c(CC)c1C#N)C(F)(F)F (configuration not stated)	5%	0%	2	29%	-23%	10%[59 µM]
CCCNC(=O)C1CCC(Cn2c(=O)c3sccc3n(CC(=O)N3CCC(C)CC3)c2=O)CC1 (configuration not stated)	-3%	x	x	28%	-11%	17%[59 µM]
O=c1[nH]c(=O)c2ncn(C3OC(CO)C(O)C3O)c2[nH]1 (configuration not stated)	x	x	x	23%[57 µM]	-4%[57.1 µM]	x
COc1ccc(CC(=O)NCc2nc(-c3ccccc3)no2)cc1	3%	2%	2	35%	-8%	-29%
Cn1c(=O)oc2cc(S(=O)(=O)N3CCC(C(=O)Nc4ccc(F)c(Cl)c4)CC3)ccc21	-13%	x	x	38%	-11%	-30%[59 µM]
O=C(CC1S/C(=N/N=C/C=C/c2ccccc2)NC1=O)Nc1ccc(C(=O)O)cc1 (configuration not stated)	79µM*	x	-77*	24%	-17%	u
CC(C)CCNC(=O)CN1C(=O)CSc2ccc(S(=O)(=O)N3CCCCC3)cc21	3%	x	x	16%	-28%	-1%[59 µM]
O=C(C1=C(O)C(=O)N(CCOCCO)C1c1cccs1)c1cccs1 (configuration not stated)	u	-6%	0	40%	u	45µM*
COc1ccc(N(CC(=O)NC(C)C)S(=O)(=O)c2ccc(NC(C)=O)cc2)cc1	-13%	x	x	-4%	-29%	1.4µM*
C[C@@H]1C[C@H]2[C@H]3C[C@@H](F)C4=CC(=O)C=C[C@]4(C)[C@@]3(Cl)[C@@H](O)C[C@@]2(C)[C@@H]1C(=O)COC(=O)C(C)(C)C	x	x	x	x	x	1%[12.7 µM]
Cc1cccc(-c2nc3nc(C)cc(NCc4ccccc4Cl)n3n2)c1	-9%	x	x	1%[57 µM]	-23%	0%[59 µM]
O=C1N=c2ccccc2=C1c1sc(Nc2ccc(O)cc2)nc1O	56µM*	x	-65*	21%	u	79µM*
C=CCn1c(-c2csc(-c3ccccc3)n2)n[nH]c1=S	1%	x	-20	34%	-18%	1.8µM*
COc1ccc(C(=O)CNC2=NCCC2)cc1	x	x	1	48%	5%	-31%
CCOC(=O)c1[nH]cnc1C(=O)Nc1cccc(Cl)c1	89µM*	-11%	7	3%	-15%	u
O=c1c2oc3ccccc3c2ncn1Cc1ccc(Br)cc1	-20%	x	x	15%	-5%	-35%[59 µM]
CCOc1ccc2nc(N3CCCC(C(=O)Nc4ccc(Br)c(C)c4)C3)sc2c1 (configuration not stated)	0%	x	x	5%	-11%	-4%[59 µM]
O=C(N/N=C/c1cccc2cccnc12)c1ccccc1O	7.1µM*	6.3µM*	4	39%	7.9µM*	41%
Cc1c(C(=O)N2CCc3ccccc32)oc2ccccc12	85%	37%	12	165%	119%	13%[59 µM]
Cc1cccnc1NC(=S)NC(=O)/C=C/c1ccco1	-21%	x	-16	29%	-10%	32µM*
Cc1ccc(N2C(=O)CSC23C(=O)N(CC(=O)NC2CCCCC2)c2ccccc23)cc1 (configuration not stated)	4%[57.1 µM]	x	x	24%	-8%	-23%[59 µM]
SMILES	BAZ2B inh	L3MBTL1 inh	PI5P4K alpha inh	HP1b binding inh	JMJD2A Tudor inh	G9a block
Cc1cc(C)c(C)c(C(=O)c2ccccc2C(=O)O)c1C	-9%	5%	1	27%	-9%	x
CCN(CC)CCNc1nc(SC)nc2sc3c(c12)CCN(C)C3	-10%	x	0	-24%	-29%	u
O=C(NCc1n[nH]c(=S)n1-c1cccc(Cl)c1)c1ccc(S(=O)(=O)N2CCCCC2)cc1	16%	x	0	21%	-31%	3.2µM*
CC(C)(C)c1ccc(S(=O)(=O)NCC(=O)Nc2sc3c(c2C(N)=O)CCCC3)cc1	2%	x	3	-6%	-29%[11.4 µM]	50µM*
O=C1C(Cl)=C(Nc2ccccc2O)C(=O)N1CCc1ccccc1	32µM*	-15%	-9	u	50µM*	3.2µM*
COc1cccc(CNC(=O)COc2cc(=O)n(C)c3ccccc23)c1	-5%	x	x	30%	-11%	-5%[59 µM]
Cc1ccc2nc(-c3ccc(NC(=O)c4ccco4)cc3)[nH]c2c1	-16%	11%	x	-20%	-34%	28µM*
CC(C)NC(=O)Cn1nc(N2CCN(c3ccccc3)CC2)ccc1=O	2%	x	x	23%	-11%	8%[59 µM]
O=C1N=c2ccccc2=C1c1sc(NS(=O)(=O)Cc2ccccc2)nc1O	u	x	-54*	6%	u	-18%[59 µM]
COc1cc(C2SC(C)C(=O)N2CCc2ccccc2)cc(OC)c1OC (configuration not stated)	-3%	x	1	31%	-7%	50µM*
Cc1ccc2cc(CN(Cc3ccc4c(c3)OCO4)Cc3nnnn3Cc3ccco3)c(=O)[nH]c2c1C	-9%	u	12	17%	-32%	11µM*
COc1cc(OC)c2c(-c3ccccc3)cc(=O)oc2c1C(CCN1CCCC(C)C1)c1ccc(N(C)C)cc1 (configuration not stated)	16µM*	x	-8	u	11µM*	u
Cc1onc(-c2ccccc2Cl)c1C(=O)Nc1nn[nH]n1	79µM*	7%	x	19%	56µM*	-7%[59 µM]
COc1ccc(-n2c(SCC(=O)Nc3cc(C)cc(C)c3)nc3c(oc4ccccc43)c2=O)cc1	1%	x	x	25%	0%	10%[59 µM]
CC(=O)Nc1ccc2c(c1)OCCOCCOc1cc(NC(C)=O)ccc1OCCO2	-16%	7%	2	9%	-14%	50µM*
Cc1ccc(C(=O)NCC(c2ccco2)N2CCc3ccccc32)cc1C (configuration not stated)	u	-7%	1	-7%	u	5%[0.501 µM]
COc1ccc(CN2C(=O)c3cccnc3C2Nc2ccc(C)cc2)cc1 (configuration not stated)	u	x	-7	-19%	-11%[57.1 µM]	-31%[59 µM]
Cc1ccc(Cn2cc(S(=O)(=O)c3ccc(C(C)C)cc3)c(=O)c3cc4c(cc32)OCO4)cc1	-1%	-3%	3	9%	-31%	45µM*
Cc1ccccc1CN1CCN(C(=O)c2cc(-c3ccncc3)nc3ccccc23)CC1	u	x	-10	-13%	u	35µM*
CCn1c(SCC(=O)c2ccccc2)nc2sc3c(c2c1=O)CCN(C)C3	-39%	u	-12	-38%	u	25µM*
CN(C)CCN1C(=O)C(=O)/C(=C(/O)c2ccc(F)cc2)C1c1ccccc1F (configuration not stated)	-35%	-2%	x	14%	-21%	79µM*
